The record followed here is the antibiotic and cytotoxicity screens of Wong et al. (2023).

Hit rate of the full screen: of about 39,000 compounds, about 3,300 (8.5%) were called active. The list comes from a sample in which actives are over-represented; it also holds similar structures and randomly drawn compounds.

In the assay the test system is HepG2. The assay is described as follows: cytotoxicity call (relative viability < 0.9). As to conditions: 10 µM.
On to `CC(C)[C@H]1CNC(=O)C1`, for which the cytotoxicity call was “inactive”.
`CCOC1OC2OC3(C)CCC4C(C)CCC(C1C)C24OO3` (stereo not given): the cytotoxicity call is “active”.
Take `Cc1ccc(OC(=O)N(C)C[C@H]2OCc3ccccc3-c3c(n(C)c4ccccc34)C(=O)N([C@H](C)CO)C[C@@H]2C)cc1`: the cytotoxicity call is “active”.
Then `NCCc1ccc(S(=O)(=O)F)cc1`, with “inactive”; and `Cc1cc2ccccc2n1CCN`, with “inactive”.
Under `CC(C)[C@H]1CN2CCC[C@H]2[C@@]2(O)O[C@](CC(=O)[C@@H]3C=C4c5cccc6[nH]cc(c56)C[C@H]4N(C)C3)(C(C)C)C(=O)N12` stands “inactive”.
For the compound `Cl.NCCc1ccccc1`, the cytotoxicity call was “inactive”.
In the case of `C[C@@H]1CN([C@@H](C)CO)C(=O)c2cc(NC(=O)Nc3ccccc3)ccc2O[C@@H](C)CCCCO[C@H]1CN(C)C(=O)Oc1ccccc1`, the cytotoxicity call was “inactive”.
Under `CCC(C)C1OC2(C=CC1C)CC1CC(CC=C(C)C(OC3CC(OC)C(OC4CC(OC)C(O)C(C)O4)C(C)O3)C(C)C=CC=C3COC4C(O)C(C)=CC(C(=O)O1)C34O)O2` (stereo not given) [ABAMECTIN (avermectin B1a shown) ] stands “active”; under `C#CC(C)(O)CC` (stereo not given), “inactive”.
Under `NC1=NC(=O)N2C[C@@H]12` stands “inactive”; under `C[C@@H]1NC[C@@H]2CCCN2C1=O`, “inactive”.
With `CCC1(O)C(=O)OCc2c1cc1n(c2=O)Cc2cc3ccccc3nc2-1` (stereo not given), the cytotoxicity call was “active”.
Turning to `COC(=O)C1(O)C[C@H]2CC[C@@H](C1)N2C` (stereo not given in full), the cytotoxicity call is “inactive”.
Consider `NCCc1c[nH]c2ccccc12`, for which the cytotoxicity call was “inactive”.
On to `CC[C@@H](C(=O)[C@@H](C)[C@@H](O)[C@H](C)[C@@H]1O[C@@H]([C@@H](CC)C(=O)O)CC[C@@H]1C)[C@H]1O[C@]2(C=C[C@@H](O)[C@]3(CC[C@@](C)([C@H]4CC[C@](O)(CC)[C@H](C)O4)O3)O2)[C@H](C)C[C@@H]1C`, for which the cytotoxicity call was “inactive”.
Under `CCN(CC)S(=O)(=O)c1ccc(Cn2nc(C(=O)Nc3ccc(N4CCCCC4)cc3)c3ccccc32)cc1` stands “inactive”; under `CC(=O)N1CCCC[C@]12CCNC2`, “inactive”.
Then `NC1(c2ccccc2F)CCCC1`, with “inactive”; and `O=C1CC(=O)N(Cc2ccccc2)C(=O)N1`, with “inactive”; and `O=C(NCc1ccccn1)[C@]12CNC[C@H]1COC2`, with “inactive”.
For `C=C[C@H]1[C@H](O[C@@H]2O[C@H](CO)[C@@H](O)[C@H](O)[C@H]2O)OC=C2C(=O)OCC[C@H]21`, the cytotoxicity call is “inactive”.
As to `CC1(C)C(=O)C=CC2(C)C1CC(O)C1(C)C2CCC2(C)C(c3ccoc3)OC(=O)C3OC321` (stereo not given), the cytotoxicity call is “active”.
Under `NC[C@@H]1CCCN2CCCC[C@H]12` stands “inactive”; under `C[C@@H]1CN([C@H](C)CO)C(=O)CCCn2cc(nn2)CO[C@H]1CN(C)C(=O)Oc1cccc2ccccc12`, “inactive”; under `[N-]=[N+]=Nc1ccccc1C[C@]1(C(N)=O)N=C(c2ccc(OCCCO)cc2)O[C@H]1c1ccccc1N=[N+]=[N-]`, “inactive”.
Then `CNC(=O)[C@@H]1COC[C@@H]2CN(CC(C)C)C[C@@H]21`, with “inactive”; and `[N-]=[N+]=CC(=O)OCC(N)C(=O)O` (stereo not given), with “active”.
Consider `CC(=O)c1c(O)cc(C)oc1=O`, for which the cytotoxicity call is “inactive”.
Turning to `CC(C)C12OC1C1OC13C1(C)CCC4=C(COC4=O)C1CC1OC13C2O` (stereo not given), the cytotoxicity call is “active”.
As for `CC(COc1ccc(Oc2ccccc2)cc1)Oc1ccccn1` (stereo not given), the cytotoxicity call was “inactive”.
Take `Cc1cccc(CC2(N)CC2)c1`: the cytotoxicity call was “inactive”.
Under `CC(C)NC(=O)C1=NO[C@]2(CCNC2)C1` stands “inactive”; under `CNc1ccc2oc(C[C@H]3O[C@@]4(CC[C@H]3C)O[C@H]([C@H](C)C(=O)c3ccc[nH]3)[C@H](C)C[C@H]4C)nc2c1C(=O)O`, “active”.
Then `Br.CN1C2CC(OC(=O)C(CO)c3ccccc3)CC1C1OC12` (stereo not given), with “inactive”.
Consider `C[C@@H]1CN([C@H](C)CO)C(=O)c2c(c3ccccc3n2C)-c2ccccc2CO[C@H]1CN(C)C(=O)Oc1ccccc1`, for which the cytotoxicity call is “inactive”.
In the case of `O=[N+]([O-])c1ccc([As](=O)(O)O)cc1` [listing 1 of 2 here], the cytotoxicity call was “inactive”.
`O=[N+]([O-])c1ccc([As](=O)(O)O)cc1` [listing 2 of 2 here]: the cytotoxicity call was “active”.
Then `Cc1o[nH]c(=O)c1C[C@H](N)C(=O)O`, with “inactive”; and `COC(=O)[C@@]1(Cc2ccccc2CN=[N+]=[N-])N=C(c2ccc(OCCCO)cc2)O[C@H]1c1ccccc1CN=[N+]=[N-]`, with “inactive”.
Under `C[C@H](CO)N1C[C@H](C)[C@H](CN(C)C(=O)Oc2cccc3ccccc23)OCc2cnnn2CCCC1=O` stands “inactive”; under `O=[N+]([O-])O[C@@H]1CO[C@H]2[C@@H]1OC[C@@H]2O`, “inactive”.
Under `Oc1cc(Cl)ccc1Oc1ccc(Cl)cc1Cl` [listing 1 of 2 here] stands “active”; under `Oc1cc(Cl)ccc1Oc1ccc(Cl)cc1Cl` [listing 2 of 2 here], “inactive”; under `CNC(=O)CN1CCOCC12CCN(c1cc(OC)ncn1)CC2`, “inactive”.
With `C1COC2(CN1)CNC2`, the cytotoxicity call was “inactive”.
With `COC(N)=O`, the cytotoxicity call was “inactive”.
Then `CCC1(c2ccccc2)C(=O)NC(=O)NC1=O`, with “inactive”; and `Cc1cccc(N2CCNCC2)n1`, with “inactive”.
Under `CN1CC2(CNC2)OCCS1(=O)=O` stands “inactive”.
With `CCOC(=O)[C@H]1[C@@H](C=C(C)C)C1(C)C`, the cytotoxicity call is “inactive”.
Then `Cc1cccc([C@H](CN)N(C)C)c1`, with “inactive”; and `O=C1C=C2C(=CCOC2O)O1` (stereo not given), with “active”; and `CCN1C[C@H]2C[C@H](C(=O)NCC3CC3)[C@@H](C1)O2`, with “inactive”.
With `N#C[C@@]12[C@H]3CC=C[C@@H]1N2CC3` (stereo not given in full), the cytotoxicity call is “inactive”.
Under `Cc1ccc(OC(=O)N(C)C[C@@H]2OCc3ccccc3-c3c(n(C)c4ccccc34)C(=O)N([C@@H](C)CO)C[C@H]2C)cc1` stands “inactive”; under `CCC1(C2=NCCN2)Cc2ccccc2O1.Cl` (stereo not given), “inactive”; under `OCC(O)C1OC2OC(C(Cl)(Cl)Cl)OC2C1O` (stereo not given), “inactive”.
As to `CC12CCC(=O)C=C1C=CC1C2CCC2(C)C1CCC2(O)CCC(=O)[O-].[K+]` (stereo not given), the cytotoxicity call was “inactive”.
Then `NCCc1[nH]nc2c1CCCC2`, with “inactive”.
Under `CC(C)c1ccc2c(c1O)CCC1C3=C(CCC21C)C(=O)OC3` (stereo not given) stands “inactive”.
For the compound `C[C@@H]1O[C@@H](O[C@@H]2C[C@@H](O)[C@]3(CO)[C@H]4[C@H](O)C[C@]5(C)[C@@H](C6=CC(=O)OC6)CC[C@]5(O)[C@@H]4CC[C@]3(O)C2)[C@H](O)[C@H](O)[C@H]1O`, the cytotoxicity call was “active”.
Then `CN(C)[C@@H]1C(=O)C(C(N)=O)=C(O)[C@@]2(O)C(O)=C3C(=O)c4c(O)cccc4[C@](C)(O)[C@H]3C[C@@H]12`, with “inactive”; and `O=C(O)/C=C/CO`, with “inactive”.
Take `CCCCCCCCCc1ccc(O)cc1`: the cytotoxicity call is “active”.
Then `c1cnc(N[C@@H]2CO[C@@]3(CCNC3)C2)cn1`, with “inactive”.
In the case of `CNC(=O)Oc1ccc2c(c1)C1(C)CCN(C)C1N2C.O=C(O)c1ccccc1O` (stereo not given), the cytotoxicity call is “active”.
Then `CN1C[C@@H]2c3nc(N(C)C)ncc3CS(=O)(=O)[C@H]2C1`, with “inactive”; and `C[C@@H]1CN([C@H](C)CO)C(=O)CCCn2nncc2CO[C@@H]1CN(C)C(=O)Oc1ccc2ccccc2c1`, with “inactive”; and `C[As](C)SC[C@H](NC(=O)CC[C@H](N)C(=O)O)C(=O)NCC(=O)O`, with “inactive”.
Then `Cn1ccnc1N1CCNCC1`, with “inactive”.
With `CNC(=O)Oc1ccc2c(c1)C1(C)CCN(C)C1N2C.O=S(=O)(O)O` (stereo not given), the cytotoxicity call was “active”.
As to `C[C@H](O)[C@@]12[C@H]3CC=C[C@@H]1N2CC3` (stereo not given in full), the cytotoxicity call is “inactive”.
Turning to `Clc1cc2c(cc1Cl)Oc1cc(Cl)c(Cl)cc1O2`, the cytotoxicity call was “inactive”.
Under `CC(C)(CN)CNc1ccc([N+](=O)[O-])c2cccnc12` stands “active”; under `CN(C)C(=O)Oc1ccc[n+](C)c1.[Br-]`, “active”.
Then `O.O=P1(N(CCCl)CCCl)NCCCO1` (stereo not given), with “inactive”; and `CC(=O)c1c(O)c(C)c(O)c(Cc2c(O)c3c(c(C(=O)/C=C/c4ccccc4)c2O)OC(C)(C)C=C3)c1O`, with “inactive”; and `O=C(O)CCl`, with “inactive”.
Then `CCn1cc2nc(N3CCNCC3)[nH]cc-2c1=O`, with “inactive”; and `CN(C)C(=O)CN1C[C@H]2CON[C@@H]2C1`, with “inactive”; and `N#CCCN.O=C(O)C=CC(=O)O`, with “inactive”.
Regarding `CO[C@H]1[C@@H](O)[C@@H](O[C@H]2CC[C@]3(C=O)[C@@H]4[C@@H](CC[C@]3(O)C2)[C@@]2(O)CC[C@H](C3=CC(=O)OC3)[C@@]2(C)C[C@H]4OC(C)=O)O[C@@H](C)[C@@H]1OC(C)=O`, the cytotoxicity call is “inactive”.
Under `CCS(=O)(=O)N1C[C@@H]2CCN[C@@H]2C1` stands “inactive”; under `CO/C1=C\C(C)=C\[C@@H](C)[C@@H](O)[C@@H](C)C/C(C)=C/C=C/[C@H](OC)[C@@H]([C@@H](C)[C@@H](O)[C@H](C)C(=O)/C=C/[C@H](C)[C@H](O)C(C)C)OC1=O`, “inactive”; under `Br.COC(=O)C1=CCCN(C)C1`, “active”.
For the compound `Nc1ccc(Cl)cc1Cl`, the cytotoxicity call is “inactive”.
Then `CC12CCC3C(CCC4(O)CC(O)CCC34C=O)C1(O)CCC2C1=CC(=O)OC1` (stereo not given), with “active”; and `N[C@@]1(C(=O)O)CC[C@@H](C(=O)O)C1.N[C@]1(C(=O)O)CC[C@H](C(=O)O)C1`, with “inactive”; and `C[C@]12CC[C@](C)(O1)[C@H](C(=O)O)[C@@H]2C(=O)O`, with “inactive”.
